Screens: PubChem, National Center for Advancing Translational Sciences (NCATS)
The full list was thinned out, with hits kept by preference.
Sfp PPTase inh: qHTS Assay for Inhibitors of Bacillus subtilis Sfp phosphopantetheinyl transferase (PPTase); Biochemical Sfp PPTase activity, qHTS; Potency, µM, usual class: inhibitors; 310,000 tested, 3.5% active;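 further: the enzyme is Sfp with the accession as filed and its product quenches rhodamine fluorescence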
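Step 1, compound plus 15 nM Sfp-PPTase, 15 min, room temperature. Step 2, add rhodamine-CoA (5 uM) and BHQ-2-YbbR (12.5 uM). Step 3, read 525/598 nm fluorescence at 0 and 30 min.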
G9a block: qHTS Assay for Inhibitors of Histone Lysine Methyltransferase G9a | 350,000 tested, 8.8% active | G9a H3K9 monomethylation, AlphaScreen, 2 h | Potency, µM (titrated, usually from 102 µM), most hits filed as inhibitors | AID 504332, 2011; further: nearly all actives have a fitted effect of over 75% in size
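Step 1: enzyme (final 20 nM) with compound, 15 min RT. Step 2: substrate peptide 500 nM and SAM 20 uM, 2 h RT. Step 3: anti-H3K9me1 antibody and AlphaScreen beads, 10 min, then plate read.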
12-LOX inh: Primary qHTS assay for inhibitors of human arachidonate 12S-lipoxygenase (ALOX12): Round 2; Polyunsaturated fatty acid lipoxygenase ALOX12 (Homo sapiens), P18054; purified 12hLO, xylenol orange hydroperoxide absorbance; Potency, µM (series often up to 108 µM), actives largely listed as inhibitors; 580,000 tested, 1.1% active; AID 1671190, 2021
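Hydroperoxide product was detected by ferrous iron/xylenol orange as the 573 to 405 nm absorbance ratio. Arachidonic acid at 40 uM (final) was turned over for 30 min at room temperature by 150 nM human 12hLO, pH 7.0 Hepes buffer, after 15 min compound preincubation.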
VDR inh: Inhibitors of the vitamin D receptor (VDR): qHTS; Vitamin D3 receptor (Homo sapiens), P11473; Potency, µM, most hits filed as inhibitors; VDR-SRC2-3 peptide fluorescence polarization, 2 h; AID 504847, 2011; 400,000 tested, 0.93% active
Target sequence (P11473 whole entry, looked up): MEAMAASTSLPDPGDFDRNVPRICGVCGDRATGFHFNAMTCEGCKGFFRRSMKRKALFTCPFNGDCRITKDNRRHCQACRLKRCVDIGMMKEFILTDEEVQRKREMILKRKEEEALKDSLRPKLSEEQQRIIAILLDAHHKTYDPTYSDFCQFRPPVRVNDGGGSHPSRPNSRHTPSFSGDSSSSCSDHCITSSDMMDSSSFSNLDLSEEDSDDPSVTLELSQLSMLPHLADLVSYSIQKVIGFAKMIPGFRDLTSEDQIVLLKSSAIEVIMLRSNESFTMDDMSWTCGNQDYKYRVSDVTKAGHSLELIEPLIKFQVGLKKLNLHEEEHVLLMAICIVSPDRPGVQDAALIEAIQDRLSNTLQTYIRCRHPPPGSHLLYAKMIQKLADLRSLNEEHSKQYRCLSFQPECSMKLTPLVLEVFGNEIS
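After 23 nl compound addition and a short centrifugation, plates sat for 2 hours at ambient temperature; polarization of fluorescence then indicated loss of VDR binding to peptide SRC2-3.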
GRP78 ERSR act: qHTS for Inducers of the Endoplasmic Reticulum Stress Response (ERSR) in Human Glioma: qHTS; 420,000 tested, 0.02% active; U87-MG GRP78 promoter luciferase reporter, 16 h; Potency, µM, hits mostly activators; further: series mostly up to about 76 µM; nearly all actives have a fitted effect of over 35% in size
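ERSR induction read as luciferase luminescence (Bright-Glo, 10 min at room temperature) in stably transfected human U87-MG glioma cells exposed to compounds for 16 h, using GRP78 as sensor.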
Numbers stand for hits; ! = a repeat was not active; [ ] = remark or other dose. The call rests on the fitted dose curve; in most records, active means well fitted curve in the direction sought with a large enough effect; inconclusive means small, poorly fitted or top-dose-only effect, or another doubt; inactive means no such curve, though single readings can be large; an effect the other way counts as inactive or inconclusive.

Screening CCNC(=O)NC(=O)CN(C)C(C)C(C)(C)C (configuration not stated) returned 12-LOX inh inactive.
For CSC1=N/C(=C\c2ccc(I)o2)C(=O)S1 the results were 12-LOX inh 5.6µM.
CCOC(=O)c1nc(C)sc1-c1ccnn1S(=O)(=O)c1ccccc1C(F)(F)F was read as Sfp PPTase inh 50µM, 12-LOX inh inactive, VDR inh inactive and GRP78 ERSR act inactive.
Screening CCOc1ccc2c(c1)cc(C(=O)NCCOC)n2C returned 12-LOX inh inactive.
`CCOC(=O)C1CCCN(Cc2ccc(OCc3ccccc3)cc2)C1` (configuration not stated) gave Sfp PPTase inh inactive, 12-LOX inh inactive, VDR inh inactive and GRP78 ERSR act inactive.
Screening CS(=O)(=O)Nc1ccc(-c2n[nH]c(=S)n2-c2ccccc2)cc1 returned Sfp PPTase inh inactive, G9a block 0.5µM, 12-LOX inh inconclusive, VDR inh inactive and GRP78 ERSR act inactive.
`C/C(=N\NS(=O)(=O)c1ccccc1)c1cc(Cl)cc(Cl)c1O` gave Sfp PPTase inh inactive, G9a block 45µM, 12-LOX inh inconclusive, VDR inh inactive and GRP78 ERSR act inactive.
C/C=C/C=C\C(=O)Nc1cccc(C2=NOC3(C2)C[C@@H](C(N)=O)N(C(=O)c2cc([N+](=O)[O-])cc([N+](=O)[O-])c2C)C3)c1 (some centres not stated) was read as Sfp PPTase inh 25.1µM, G9a block inactive[12.7 µM], 12-LOX inh 15.8µM, VDR inh inconclusive and GRP78 ERSR act inactive.
O=C(Nc1ccc(F)cc1F)C1CC2CCC1C2 (configuration not stated) was read as 12-LOX inh inactive.
For CCCOc1ccc(C2c3c(oc4ccccc4c3=O)C(=O)N2CCCN2CCOCC2)cc1 (configuration not stated) the results were Sfp PPTase inh inconclusive, G9a block inconclusive, 12-LOX inh inconclusive, VDR inh inactive and GRP78 ERSR act inactive.
For COc1ccc2c(c1)Cc1sc(NC(=O)c3cccs3)nc1-2 the results were Sfp PPTase inh 25µM, G9a block inactive, 12-LOX inh inactive, VDR inh inactive and GRP78 ERSR act inactive.
Screening COc1cc(/C=C2\SC(c3ccc(C)cc3)=NC2=O)cc(OC)c1O returned Sfp PPTase inh 11.2µM, G9a block inconclusive, 12-LOX inh inconclusive, VDR inh inconclusive and GRP78 ERSR act inactive.
Screening CCOC(=O)C1(CCOc2ccccc2)CCN(Cc2cc(OC)ccc2OC)CC1 returned Sfp PPTase inh inactive, G9a block inconclusive, 12-LOX inh inactive, VDR inh inactive and GRP78 ERSR act inactive.
C=CCn1c(-c2cccc(Cl)c2)n[nH]c1=S was read as Sfp PPTase inh inactive, G9a block 2.8µM, 12-LOX inh inconclusive, VDR inh inactive and GRP78 ERSR act inactive.
`Cn1c(=O)c2c(=O)cc(NNC(=O)CC#N)[nH]c2n(C)c1=O` gave Sfp PPTase inh inactive, G9a block inconclusive, 12-LOX inh inconclusive, VDR inh inactive and GRP78 ERSR act inconclusive.
`Cc1ccc(C)c(NC(=O)C2=Cc3sc4c(c3CS2)CCCC4)c1` gave 12-LOX inh 17.8µM.
O=c1c2ccccc2cnn1Cc1n[nH]c(=S)n1-c1ccc(Cl)cc1Cl was read as Sfp PPTase inh inactive and G9a block inconclusive.
Screening Cc1cc2c(cc1S(=O)(=O)N1CCC(C(=O)N3CCCC3)CC1)OCC(=O)N2 returned 12-LOX inh inactive.
Screening COc1ccc2c(C)c(CC(=O)NC3CCCC3)c(=O)oc2c1OC returned 12-LOX inh inactive.
For COc1ccccc1CNCC(=O)NCc1ccc(C)cc1 the results were Sfp PPTase inh inactive, G9a block 16µM, 12-LOX inh inactive, VDR inh inactive and GRP78 ERSR act inactive.
`O=C(COCc1nc2ccccc2c(=O)[nH]1)Nc1nc(-c2ccc3c(c2)CCC3)cs1` gave 12-LOX inh inactive.
`Cc1cccc(Nc2ncnc3sccc23)c1C` gave 12-LOX inh inactive.
For O=C(O)c1csc(-c2cccs2)n1 the results were Sfp PPTase inh inactive, G9a block 79µM, 12-LOX inh inconclusive, VDR inh inactive and GRP78 ERSR act inactive.
`O=C(CSc1ccc(Cl)cc1)Nn1cnnc1` gave Sfp PPTase inh inactive, G9a block inactive, 12-LOX inh inactive, VDR inh 71µM and GRP78 ERSR act inactive.
For COc1cccc(OCC(O)CN2CCC(Cc3ccccc3)CC2)c1 (configuration not stated) the results were Sfp PPTase inh inactive, G9a block inactive[2.33 µM], 12-LOX inh inactive, VDR inh inactive and GRP78 ERSR act inactive.
For N#Cc1cc(NCC2CCCO2)c([N+](=O)[O-])cc1C#N (configuration not stated) the results were Sfp PPTase inh inactive, G9a block inactive, 12-LOX inh inactive, VDR inh inactive and GRP78 ERSR act inactive.
CCc1nc2c(sc3nc4c(cc32)COC(C)(C)C4)c(=O)n1Cc1ccccc1 was read as Sfp PPTase inh inactive, G9a block inconclusive, 12-LOX inh inactive, VDR inh inactive and GRP78 ERSR act inactive.
For Cc1ccc(C)n1C1C(=O)N(C)c2ccc(Cl)cc21 (configuration not stated) the results were 12-LOX inh 44.7µM.
For O=C(c1cccs1)N1CCC(Oc2cccnc2)C1 (configuration not stated) the results were 12-LOX inh inactive.
Screening CCN1/C(=N\N)c2cccc3cccc1c23 returned Sfp PPTase inh 35µM, G9a block inactive, 12-LOX inh inactive, VDR inh inactive and GRP78 ERSR act inactive.
For CC(=O)Nc1ccc(SCC(=O)NNC(=O)CN(C)S(=O)(=O)c2ccc(C)cc2)cc1 the results were G9a block 45µM, 12-LOX inh inactive, VDR inh inactive and GRP78 ERSR act inactive.
For Cc1ccc(C(=O)NCCCNc2ccccc2[N+](=O)[O-])cc1 the results were Sfp PPTase inh inactive, G9a block 56µM, 12-LOX inh inactive, VDR inh inactive and GRP78 ERSR act inactive.
For Cc1ccc2[nH]c(=S)cc(C)c2c1 the results were Sfp PPTase inh inconclusive, G9a block inactive, 12-LOX inh inconclusive, VDR inh inactive and GRP78 ERSR act inactive.
`CCOC(=O)c1[nH]cnc1N=Nc1c(O)ccc2ccccc12` gave Sfp PPTase inh inactive, G9a block 50µM, 12-LOX inh inactive, VDR inh inactive and GRP78 ERSR act inactive.
For CN(Cc1ccccc1)S(=O)(=O)c1ccc(-c2nc(C#N)c(NCc3cccnc3)o2)cc1 the results were 12-LOX inh inactive.
`Cc1cc(SCC(=O)c2ccc(Cl)cc2)nc(=O)[nH]1` gave Sfp PPTase inh inconclusive, G9a block inconclusive, 12-LOX inh 20µM, VDR inh inconclusive and GRP78 ERSR act inactive.
For CC1c2cc3c(cc2CCN1S(=O)(=O)c1ccc(Cl)c(C(F)(F)F)c1)OCCCO3 (configuration not stated) the results were 12-LOX inh inactive.
COCc1nnc(NC(=O)c2ccccc2[N+](=O)[O-])s1 was read as Sfp PPTase inh inactive, G9a block 20µM, 12-LOX inh inactive, VDR inh inactive and GRP78 ERSR act inactive.
`O=S(=O)(c1ccc2[nH]c3c(c2c1)CCCC3)N1CCCCC1` gave Sfp PPTase inh inactive, 12-LOX inh inactive, VDR inh 89.1µM and GRP78 ERSR act inactive.
